# Assay results taken from the supplement of paper PMC10981050.
# Values joined by “and” are separate entries in the source; they are usually repeats but may differ in a detail not shown here. Identical values can stand only once. Counter-ions that a name gives are not always drawn.
# What was measured:
# Assay in all cases: cell viability relative to vehicle control; higher = less cytotoxic
# Conditions in all cases: 10 µM
# K562 = test system: K562
# Procedure, shortened: (§1)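 Four leukaemia lines, as CRISPR-edited mutant clones and isogenic wild-type clones, were tested against Selleck bioactive, kinase and epigenetic probe libraries after removal of identity-inconsistent compounds. Cells were exposed to a single 10 µM dose for 48 h, and CellTiter-Glo luminescence was then read. Viability was calculated relative to the on-plate vehicle control.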
# MARIMO = test system: MARIMO
# Procedure, shortened: as §1
# MOLM14 = test system: MOLM14
# Procedure, shortened: as §1
# OCI-AML2 = test system: OCI-AML2
# Procedure, shortened: as §1
SMILES,cell viability (K562; SRSF2 genotype: SRSF2 P95H/wt),cell viability (K562; SRSF2 genotype: SRSF2 wt/wt) [%],cell viability (MARIMO; SRSF2 genotype: SRSF2 P95H/wt) [%],cell viability (MARIMO; SRSF2 genotype: SRSF2 wt/wt) [%],cell viability (MOLM14; SRSF2 genotype: SRSF2 P95H/wt) [%],cell viability (MOLM14; SRSF2 genotype: SRSF2 wt/wt) [%],cell viability (OCI-AML2; SRSF2 genotype: P95H/wt) [%],cell viability (OCI-AML2; SRSF2 genotype: wt/wt) [%]
O=C(O)c1cc(O)ccc1O [Gentisic acid],100% and 104%,99.6,101,105,101,102,102,111
CCc1cc(C(N)=S)ccn1 [Ethionamide],97.4% and 93.4%,91.2,97,98.1,106,100,94.3,97.7
O=C1C(=C(O)C=Cc2ccc(O)cc2)C(O)=C([C@@H]2O[C@H](CO)[C@@H](O)[C@H](O)[C@H]2O)C(=O)C1(O)[C@@H]1O[C@H](CO)[C@@H](O)[C@H](O)[C@H]1O (stereo not given in full) [Hydroxy safflor yellow A],90% and 88%,84.7,90.1,97.3,85.4,87.7,89.7,104
COc1c2c(cc3oc(COC4OC(CO)C(O)C(O)C4O)cc(=O)c13)OC(C(C)(C)O)C2 (stereo not given) [Prim-o-glucosylcimifugin],83.8% and 84.2%,88.3,84,94,88.3,88.2,91.8,98.1
CO/N=C1\C[C@]2(C[C@@H]3C[C@@H](C/C=C(\C)C[C@@H](C)/C=C/C=C4\CO[C@@H]5[C@H](O)C(C)=C[C@@H](C(=O)O3)[C@]45O)O2)O[C@H](/C(C)=C/C(C)C)[C@H]1C [Moxidectin],59.6% and 63.5%,66.4,54.6,67.3,46.9,53.3,40.1,25.3
CC1(C)CC[C@]2(C)CC[C@]3(C)C(=CC[C@@H]4[C@@]5(C)CC[C@@H](O)[C@](C)(C(=O)O)[C@@H]5CC[C@]43C)[C@@H]2C1,97.6% and 95.5%,97.8,97.8,108,102,103,94.4,96.1
Cc1ccc(C(=O)Cn2c3c(sc2=N)CCCC3)cc1,88.9% and 94.2%,91.3,81.4,93.8,84,96.9,83.9,92.3
NS(=O)(=O)c1ccc(NC(=O)Nc2ccc(F)cc2)cc1,99.9% and 107%,107,115,113,110,108,99.6,95
Cc1ccc(-c2cc(C(F)(F)F)nn2-c2ccc(S(N)(=O)=O)cc2)cc1 [Celecoxib],94.3% and 106%,94.1,99.1,104,101,101,122,96.5
"O=C(CCCCCCC(=O)Nc1ccccc1)NO [Vorinostat (SAHA, MK0683)]",1.62% and 17.9%,10.1,4.92,8.5,0.83,0.28,1.15,4.64
COCCc1ccc(OCC(O)CNC(C)C)cc1 (stereo not given) [Metroprolol succinate],103% and 108%,105,100,110,99.5,107,113,108
C[C@@H]1O[C@@H](OC[C@H]2O[C@@H](Oc3cc(O)c4c(c3)O[C@H](c3ccc(O)cc3)CC4=O)[C@H](O)[C@@H](O)[C@@H]2O)[C@H](O)[C@H](O)[C@H]1O [Narirutin],96.8% and 92.1%,92.3,98.2,97.5,98.9,96.8,101,99.4
CN1CCN(c2nc(C3=C(c4c[nH]c5ccccc45)C(=O)NC3=O)c3ccccc3n2)CC1 [Sotrastaurin (AEB071)],88.8% and 91.3%,81.6,72.4,80.5,30.8,21.6,32.8,50.3
Cc1ccc(-c2c(-c3nn(C)c4ncnc(N5CC[C@H](N6CCCCC6)C5)c34)cnn2C)cc1,92.8% and 98%,105,96.5,98.5,95.1,101,103,102
N=C1CCCN1Cc1[nH]c(=O)[nH]c(=O)c1Cl [Tipiracil hydrochloride],101% and 109%,104,109,112,110,105,102,94.7
OC1OC[C@@H](O)[C@@H](O)[C@@H]1O (stereo partly drawn) [D(-)-Arabinose],111% and 100%,118,110,109,100,111,116,117
CCCCCCCCCCCC1=C(O)C(=O)C=C(O)C1=O [Embelin],91.7% and 88.2%,85.5,90.3,98.8,90.9,91.9,89.3,94.6
CC1CCC2(O)C(C)(C)C3CCC2(C)C1C3 (stereo not given) [Patchouli alcohol],92.3% and 85.5%,89.2,89.5,102,91.1,89.5,80.6,93
CC(=O)SCC(Cc1ccccc1)C(=O)NCC(=O)OCc1ccccc1 (stereo not given) [Racecadotril (Acetorphan)],108% and 106%,103,98.3,99,106,105,118,102
CO/N=C(/C(=O)N[C@@H]1C(=O)N2C(C(=O)OCOC(=O)C(C)(C)C)=C(C)CS[C@H]12)c1csc(N)n1 [Cefetamet pivoxil hydrochloride],95.8% and 97%,102,95,104,92.5,103,107,98.1

SMILES,cell viability (K562; SRSF2 genotype: SRSF2 P95H/wt),cell viability (K562; SRSF2 genotype: SRSF2 wt/wt) [%],cell viability (MARIMO; SRSF2 genotype: SRSF2 P95H/wt) [%],cell viability (MARIMO; SRSF2 genotype: SRSF2 wt/wt) [%],cell viability (MOLM14; SRSF2 genotype: SRSF2 P95H/wt) [%],cell viability (MOLM14; SRSF2 genotype: SRSF2 wt/wt) [%],cell viability (OCI-AML2; SRSF2 genotype: P95H/wt) [%],cell viability (OCI-AML2; SRSF2 genotype: wt/wt) [%]
Cc1cc2c(F)c(Oc3ncnn4cc(OC[C@@H](C)OC(=O)[C@H](C)N)c(C)c34)ccc2[nH]1,89.4% and 85.9%,82,93.5,104,82,87.4,78.8,81.5
O=S(=O)(O)c1cc(O)ccc1O [Calcium Dobesilate],104% and 94.7%,103,103,110,98.4,103,104,103
CC1=CCC(=C(C)C)C(=O)CC(C)=CCC1 [Germacrone],110% and 109%,111,107,103,110,106,95.1,101
Cn1c2ccccc2c2c3c(c4c5ccccc5n(CCC#N)c4c21)CNC3=O,104% and 99.7%,97.7,85.5,93.9,42.6,36.8,62.8,65.6
"CC(C)n1nccc1-c1ncccc1COc1cccc(O)c1C=O [Voxelotor(GBT440, GTx011)]",97.7% and 98.4%,91.8,104,103,85.8,94,99.7,98.3
O=C(/C=C/c1cncc(F)c1)c1c(-c2ccccc2)c2cc(Cl)ccc2[nH]c1=O,6.82% and 5.38%,2.2,3.3,0.38,0.08,0.04,0.13,0.16
O=c1cc(-c2ccc(O[C@@H]3O[C@H](CO)[C@@H](O)[C@H](O)[C@H]3O)cc2)oc2cc(O)c([C@@H]3O[C@H](CO)[C@@H](O)[C@H](O)[C@H]3O[C@@H]3OC[C@H](O)[C@H](O)[C@H]3O)c(O)c12 [Vaccarin],97.3% and 93.7%,94.2,99.2,96.3,92.3,100,91.1,96
Cc1cc(/C=C/C#N)cc(C)c1Nc1ccnc(Nc2ccc(C#N)cc2)n1 [Rilpivirine],35.2% and 46.8%,50.1,61.8,59.8,49.6,43.9,44.2,48
CC(C)(C)NC(=O)N[C@H](C(=O)N1C[C@H]2[C@@H]([C@H]1C(=O)NC(CC1CCC1)C(=O)C(N)=O)C2(C)C)C(C)(C)C (stereo not given in full) [Boceprevir],85.6% and 87.6%,84.2,71.3,73.2,91.1,84.3,84,88.9
COC(=O)c1ccccc1O [Methyl salicylate],101% and 96.7%,94.8,99.2,104,96.3,104,94.3,102
Cc1ncc([N+](=O)[O-])n1CCO [Metronidazole (Flagyl)],105% and 104%,109,107,109,104,103,106,111
O=C(O)C1=CO[C@@H](O[C@@H]2O[C@H](CO)[C@@H](O)[C@H](O)[C@H]2O)[C@H]2[C@@H]1C=C[C@]2(O)CO [Monotropein],110% and 104%,107,101,106,104,104,90.7,103
CC#CCn1c(N2CCC[C@@H](N)C2)nc2c1c(=O)n(Cc1nc(C)c3ccccc3n1)c(=O)n2C [Linagliptin (BI-1356)],99% and 103%,103,98,97,101,106,110,93.6
CC1(C)S[C@@H]2[C@H](NC(=O)[C@H](N)c3ccc(O)cc3)C(=O)N2[C@H]1C(=O)O [Amoxicillin (Amoxycillin)],97.3% and 90.7%,91.7,91.2,98.5,99.7,100,92.4,105
NC(=O)c1noc([C@H](CCCC2CCCCC2)CC(=O)NO)n1,92.1% and 88.7%,83.8,61.7,68.3,76.3,80.6,15.1,40.7
COc1cccc(/C=N/N(C(=O)C(F)(F)F)c2ccc(C)cc2C)c1,90.5% and 95.3%,99.8,83.5,102,98.5,105,101,106
COc1cc(N2CCC(N3CCN(C)CC3)CC2)ccc1Nc1ncc(Cl)c(Nc2ccccc2S(=O)(=O)C(C)C)n1,78.8% and 75.5%,72.5,36.4,30.1,7.58,12.7,7.82,16.6
N#Cc1ccc(C(c2ccc(C#N)cc2)n2cncn2)cc1 [Letrozole],95.7% and 97.2%,91.9,91.9,94,96.8,92.3,87.5,90.1
OCc1cc(C(O)CNCCCCCCOCCCCc2ccccc2)ccc1O (stereo not given) [Salmeterol],77.8% and 87.8%,88.4,67.7,68.6,62.8,74.9,55.2,60.2
N=C(N)NC(=N)N1CCOCC1 [Moroxydine HCl],99.7% and 100%,91.8,97.6,101,95.8,99.5,98.1,93.8
